The list is not random: actives were taken first. Their share in the collection is about 7.2%.
Sm TGR block = qHTS Assay for the Inhibitors of Schistosoma Mansoni Peroxiredoxins; Potency, µM (series often up to 114 µM), for inactives: top-dose activity change, negative = inhibition, actives largely listed as inhibitors; purified TGR, DTNB reduction, TNB absorbance 405 nm; 360,000 compounds, 3% hits; AID 485364, 2010; further: nearly all actives have a fitted effect of over 60% in size
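Kinetic colorimetric format: TGR-catalysed, NADPH-driven DTNB reduction monitored via TNB absorbance. Enzyme dispensed at 20 nM; compound exposure 15 min at room temperature before reaction start.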
Lassa entry inh = qHTS for Inhibitors of binding or entry into cells for Lassa Virus; Lassa virus pseudotype entry inhibition, cell reporter; Potency, µM (titrated, usually from 37.9 µM), inactives show at the top dose activity change, negative = inhibition, hits mostly inhibitors; 300,000 compounds, 1.2% hits; AID 540256, 2011; calls by dose curve; tested in HEK293 cells; further: nearly all actives have a fitted effect of over 50% in size
HCV inhibitor = qHTS Assay for Inhibitors of Hepatitis C Virus (HCV); Huh7.5.1 HCVcc-Cre infection, luciferase reporter, 44 h; Potency, µM (series often up to 41.8 µM), inactives show at the top dose activity change, negative = inhibition, usual class: inhibitors; 340,000 compounds, 3.4% hits
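Whole-lifecycle infectious HCVcc-Cre system; cells 1,000/well, compound then virus (~0.5 moi) added 4 h after plating, 44 h culture. Luciferase read 15 sec following 15 min substrate incubation, room temp.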
RE007 growth inh = qHTS Assay for Inhibitors of the HIV-1 protein Vpr | S. pombe RE007 Vpr strain, BacTiter-Glo ATP luminescence, 24 h | AID 651644, 2012 | Potency, µM (series often up to 92.2 µM), inactives show at the top dose activity change, negative = less growth, actives largely listed as inhibitors | 360,000 compounds, 0.21% hits; active means well fitted falling curve with a large enough effect; inconclusive means small, poorly fitted or top-dose-only effect; inactive means no such curve, though single readings can be large or run the other way; further: nearly all actives have a fitted effect of over 50% in size
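Fission yeast RE007 carrying one integrated HIV-1 vpr copy, seeded at OD 0.01 in PMG+AL medium with 23 nL pinned compound. Grown 24 h at 30 degrees; viability read by BacTiter-Glo luminescence after 5 min.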
FMDV inh = High Throughput Screening for Foot and Mouth Disease Virus Antivirals. 410,000 compounds, 1.2% hits. AID 1159524, 2015. FMDV antiviral cell-based qHTS. Potency, µM (titrated, usually from 57.9 µM), for the others: at the top dose activity change, negative = inhibition, actives largely listed as inhibitors; calls by dose curve; tested in HEK293T cells; further: read-out not given here; nearly all actives have a fitted effect of over 45% in size
MARV entry inh = qHTS for inhibitors of binding or entry into cells for Marburg Virus | 300,000 compounds, 1.8% hits | AID 540276, 2011 | Potency, µM (titrated, usually from 37.8 µM), without a hit: top-dose activity change, negative = inhibition, usual class: inhibitors | Marburg virus pseudotyped entry inhibition, cell reporter; calls by dose curve; tested in HEK293 cells
* = called active by the depositor; ? = inconclusive; · = no result given; ! = repeats disagree; [ ] = another dose, or the depositor's remark. Unless noted, the call rests on the fitted dose curve; in most records, active means well fitted curve in the direction sought with a large enough effect; inconclusive means small, poorly fitted or top-dose-only effect, or another doubt; inactive means no such curve, though single readings can be large; an effect the other way counts as inactive or inconclusive. On the % scale 0 is the no-effect control and ±100 the full control effect; potency means the concentration at half of the fitted maximal effect.

SMILES | Sm TGR block | Lassa entry inh | HCV inhibitor | RE007 growth inh | FMDV inh | MARV entry inh
Cc1ccc(NCc2ccccc2O)cc1 | 18% | -24% | ? | -6% | 41% | 26%
CC(=O)OCC1=C(C(=O)O)N2C(=O)C(NC(=O)CCn3nc(C(F)(F)F)c(Br)c3C3CC3)C2SC1 (configuration not stated) | 22µM* | -6% | -1% | -12% | -10% | -10%[46.1 µM]
Cc1cc(NC(=O)C2CCC2)n(-c2ccccn2)n1 | 11% | -10% | 10µM* | -6% | 6% | -5%
CC(NC(=O)c1cccnc1)c1nnc2n1CCN(Cc1ccc(-c3ccccc3Cl)o1)CC2 (configuration not stated) | · | · | · | · | 11% | ·
CCOC(=O)N1CCC(=NNS(=O)(=O)c2cccc([N+](=O)[O-])c2)CC1 | 28µM* | -7% | -5% | -13% | -18% | -6%
CCOc1cccc(-c2nn(-c3ccccc3)cc2/C=C(/C#N)C(=O)NCCCn2ccnc2)c1 | 5% | ? | 18µM* | 8% | ? | ?
CCOc1ccc(C(=O)/C=C/c2cc(OC)c(OC)c(OC)c2)cc1 | 1% | ? | -27% | -23% | ? | ?
CC(=O)c1cccc(NC(=O)c2sc(-n3nc(C)c(CCC(C)C)c3C)nc2C)c1 | 0% | -1%[46.1 µM] | · | · | -2% | -13%[46.1 µM]
CCc1ccc(NC(=O)C(=O)NCC(c2cccnc2)N2CCc3ccccc3C2)cc1 (configuration not stated) | -11% | 18%[46.1 µM] | · | · | 10µM* | ·
CN(C)c1ccc(NC(=O)CC(NCc2cccnc2)C(=O)O)cc1 (configuration not stated) | -8% | 3%[46.1 µM] | · | · | 7% | 3%[46.1 µM]
CCOC(=O)N1CCc2[nH]c3ccc(C)cc3c2C1 | 6% | ? | ? | -23% | ? | ?
COc1ccc(OC)c(C(=O)NC2CC(C)(C)Cc3c2cnn3-c2ccccc2)c1 (configuration not stated) | -6% | · | 13µM* | 17% | ? | ·
COc1ccc(/C=N/NC(=O)c2c(C)nc3ccc(Cl)cn23)cc1OC | -30% | · | 5% | -7% | -3% | ·
O=[N+]([O-])c1ccc(O)c(/C=N/Nc2ccc(Cl)nn2)c1 | 0% | ? | 4µM* | -21% | 44% | 0.13µM*
COc1ccc(CNC(=O)c2cc(-c3ccc(OC)c(OC)c3)nc3n[nH]c(-c4ccc(C)cc4)c23)cc1 | 8% | -16%[46.1 µM] | · | · | -19% | ·
O=C(Cn1nc2c(cc1=O)CCCC2)Nc1ccc(F)cc1F | 3% | -2%[46.1 µM] | · | · | 5% | ·
COc1cccc2c1nc(C)c1cc(C)oc12 | 4% | -4% | 5.6µM* | -30% | 12% | -3%
COc1ccc(CNS(=O)(=O)c2cc3c(cc2C)n(C)c(=O)c(=O)n3C)cc1 | -3% | ? | · | · | -10% | ·
CC(=O)OC[C@H]1O[C@@H](n2ncc(=O)[nH]c2=O)[C@H](OC(C)=O)[C@@H]1OC(C)=O | 5% | 0.73µM* | 28% | -2%[18.4 µM] | -16% | ?
CCOC(=O)c1cccc(NC(=O)C2CCN(S(=O)(=O)c3cccs3)CC2)c1 | -1% | ? | ? | 6% | 25µM* | ?
Cc1ccc([N+](=O)[O-])cc1N/C=C/C(=O)c1ccco1 | 18% | 12µM* | 6.3µM* | -11% | · | ?
COc1ccccc1OCC(=O)Nc1ccc(S(=O)(=O)N2CCCCCC2)cc1 | 8% | 8% | 1.6µM* | 0% | · | ?
O=C(NC(=S)Nc1ccc(Br)c(Cl)c1)C1CC1 | 0% | · | 10µM* | 4% | 21% | ·
Cc1cccc(Nc2nc3c(S(=O)(=O)c4ccc(Br)cc4)nnn3c3ccsc23)c1C | -10% | -24%[46.1 µM] | · | · | -14% | ·
CC1=CC[C@@H](COc2ccccc2)O[C@@]2(C1)C(=O)N(Cc1ccc(F)cc1)c1cccc(Br)c12 | · | · | · | · | · | -10%[14.2 µM]
SMILES | Sm TGR block | Lassa entry inh | HCV inhibitor | RE007 growth inh | FMDV inh | MARV entry inh
COc1ccc(N2CCN(C(=O)CCc3cc(OC)c(OC)c(OC)c3)CC2)cc1 | 2% | · | -15% | 14% | -9% | ·
C[n+]1ccccc1/C=C/c1cc(Br)ccc1O | ? | · | ? | -23% | -14% | ·
COc1ccccc1C(=O)NNC(=S)NC(=O)c1cccs1 | 0% | · | · | · | · | ·
CCCCn1c(N)c(N(CCOC)C(=O)c2ccc(-c3ccc(Cl)cc3)o2)c(=O)[nH]c1=O | 45µM* | -9%[46.1 µM] | 22% | -2% | 10% | ?
CCCc1nc2ccccc2c(C(=O)OCC(=O)Nc2cccc(S(=O)(=O)N3CCOCC3)c2)c1CC | -24% | 18µM* | 8.9µM* | 3% | -1% | ?
O=C(NCc1ccco1)C(c1ccncc1)N(CCC1=CCCCC1)C(=O)Cn1nnc2ccccc21 (configuration not stated) | 45µM* | -19% | -10% | -6% | 15% | ?
CC(=O)Nc1ccc(S(=O)(=O)N2CC3(C)CC2CC(C)(C)C3)cc1 (configuration not stated) | 15% | ? | 0% | 15% | 10% | ?
Oc1ccccc1Oc1ncc(Br)c(Cl)n1 | 35µM* | · | -6% | 1% | -27% | ·
CCOc1ccc(S(=O)(=O)Nc2cc(SCC(=O)O)c(O)c3ccccc23)cc1 | 7.1µM* | · | 10µM* | -29% | ? | ·
CCCc1c(NC(=O)Nc2ccc(F)cc2)cnn1-c1ccc(Cl)cc1 | 18% | 5µM* | 15% | -12% | ? | ?
COc1cc(C2/C(=C(/O)c3ccc(OCC(C)C)cc3)C(=O)C(=O)N2CCN(C)C)ccc1O (configuration not stated) | 45µM* | 5% | 5% | 12% | · | 9%
Cc1ccc(-c2n[nH]c(=S)n2/N=C/c2ccc(C)o2)cc1 | -4% | ? | 22% | 7% | -15% | 30%
CCCCc1nc(S(=O)(=O)c2ccc(Cl)cc2)c(N2CCOCC2)o1 | 7.9µM* | 10% | 9% | 13% | 15% | -11%
CCOc1cc(-c2cc(-c3ccc(C)o3)nc(N)c2C#N)ccc1O | -24% | ? | ? | 4% | -21% | ?
COc1ccc2nc(NC(=O)c3cccc(S(=O)(=O)N4CCOCC4)c3)sc2c1 | 10% | ? | -24% | 16% | ? | ?
OC[C@@H]1CN(Cc2ccccc2)C[C@H](n2cnc3c(NC4CC4)ncnc32)O1 | · | · | · | 4% | -12% | ·
CC(=O)N1CCN(C)CC1 | · | · | · | · | -14% | ·
CCCC(=O)Nc1ccc2nc(SCCOc3ccccc3)sc2c1 | 1% | -16%[46.1 µM] | · | · | -17% | -26%[46.1 µM]
Nc1c(N(CCO)C(=O)/C=C/c2ccco2)c(=O)[nH]c(=O)n1Cc1ccccc1 | 50µM* | -12% | 10% | 0% | -4% | -10%

Compound activity: PubChem, National Center for Advancing Translational Sciences (NCATS)
